# Experimental data taken from ChEMBL document CHEMBL4649986, “Chemical probes and inhibitors of bromodomains outside the BET family” (Medchemcomm, 2016).
# Columns and labels:
# [1] = target: Bromodomain-containing protein 4 (Homo sapiens) (UniProt O60885); conditions: Compound concentration 10.0 uM, Protein concentration 2.0 uM
# [2] = target: T1, Transcription intermediary factor 1-alpha (Homo sapiens) (UniProt O15164); conditions: Compound concentration 10.0 uM, Protein concentration 2.0 uM
# T1 sequence (whole entry): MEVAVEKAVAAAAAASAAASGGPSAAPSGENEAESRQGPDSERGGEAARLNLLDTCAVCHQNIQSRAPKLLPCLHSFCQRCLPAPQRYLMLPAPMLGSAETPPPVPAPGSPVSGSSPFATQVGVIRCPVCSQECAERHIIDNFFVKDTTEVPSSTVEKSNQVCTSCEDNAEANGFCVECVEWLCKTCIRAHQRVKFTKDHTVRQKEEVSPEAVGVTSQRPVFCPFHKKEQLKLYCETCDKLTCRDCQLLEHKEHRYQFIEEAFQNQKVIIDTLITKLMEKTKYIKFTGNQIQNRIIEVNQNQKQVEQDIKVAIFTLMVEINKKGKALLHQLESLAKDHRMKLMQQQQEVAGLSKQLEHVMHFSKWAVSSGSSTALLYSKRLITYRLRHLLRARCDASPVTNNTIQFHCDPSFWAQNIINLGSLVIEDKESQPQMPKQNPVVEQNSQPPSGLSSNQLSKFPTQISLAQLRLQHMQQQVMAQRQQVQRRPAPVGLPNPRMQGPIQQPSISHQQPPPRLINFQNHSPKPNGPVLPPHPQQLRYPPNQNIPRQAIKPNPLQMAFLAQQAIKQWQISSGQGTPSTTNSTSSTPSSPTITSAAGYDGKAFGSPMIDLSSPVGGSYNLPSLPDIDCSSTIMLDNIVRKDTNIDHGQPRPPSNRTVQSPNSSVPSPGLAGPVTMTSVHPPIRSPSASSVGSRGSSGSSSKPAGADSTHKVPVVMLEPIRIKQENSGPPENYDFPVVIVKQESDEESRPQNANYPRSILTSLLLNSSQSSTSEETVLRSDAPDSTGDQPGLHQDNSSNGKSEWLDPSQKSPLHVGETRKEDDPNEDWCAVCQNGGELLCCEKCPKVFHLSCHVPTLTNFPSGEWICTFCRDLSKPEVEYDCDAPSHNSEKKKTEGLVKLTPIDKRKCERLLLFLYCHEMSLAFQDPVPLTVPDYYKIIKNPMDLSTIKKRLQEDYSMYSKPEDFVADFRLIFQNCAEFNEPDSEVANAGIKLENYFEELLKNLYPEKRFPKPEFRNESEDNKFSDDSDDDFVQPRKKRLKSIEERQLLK
smiles,measurement,setting,value
CCCS(=O)(=O)c1nc(NC2CC2)cc(-c2ccc3c(ccn3C3CC(C)(C)NC(C)(C)C3)c2)n1,ΔTm,[1],0.53 °C
same,ΔTm,[2],0.33 °C
